Out of some 340,000 compounds screened, about 1,800 (0.53%) were called active.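 The calls were made as follows: active = activation over 3 SD above normal in the single-dose calcium agonist read (cut at about 30% in these data); inactive = the rest.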 Only a selection was taken, and actives are over-represented in it overall.

In the test the target is D(2) dopamine receptor (Homo sapiens) (UniProt P14416). Kind of test: HTS Assay for Allosteric Agonists of the Human D2 Dopamine Receptor: Primary Screen for Agonists. Also: 0% is about no effect. Conditions: HEK293 T-REx D2 cells, calcium flux agonist mode; at 2 µM; active compounds read high. An excerpt: NIH Chemical Genomics Center [NCGC] NIH Molecular Libraries Probe Centers Network [MLPCN] MLPCN Grant: NS064831-01 Assay Submitter (PI): David Sibley Dopamine receptors (DARs) are involved in the etiology and/or therapy of a number of neuropsychiatric and endocrine disorders. For instance, all receptor-based antiparkinsonian drugs work via stimulating the D2 DAR subtype whereas all FDA-approved antipsychotic agents are antagonists of this receptor. […] There are three different types of allosteric modulators that we are seeking, two of which will stimulate or augment receptor signaling, allosteric agonists and potentiators, while the third, allosteric antagonists, will attenuate receptor signaling. The present primary screening assay measures compound agonism by tracking calcium flux in a […], inducible Hek293 Trex D2 cell line.
Chain of D(2) dopamine receptor (Homo sapiens) (P14416 whole entry, looked up): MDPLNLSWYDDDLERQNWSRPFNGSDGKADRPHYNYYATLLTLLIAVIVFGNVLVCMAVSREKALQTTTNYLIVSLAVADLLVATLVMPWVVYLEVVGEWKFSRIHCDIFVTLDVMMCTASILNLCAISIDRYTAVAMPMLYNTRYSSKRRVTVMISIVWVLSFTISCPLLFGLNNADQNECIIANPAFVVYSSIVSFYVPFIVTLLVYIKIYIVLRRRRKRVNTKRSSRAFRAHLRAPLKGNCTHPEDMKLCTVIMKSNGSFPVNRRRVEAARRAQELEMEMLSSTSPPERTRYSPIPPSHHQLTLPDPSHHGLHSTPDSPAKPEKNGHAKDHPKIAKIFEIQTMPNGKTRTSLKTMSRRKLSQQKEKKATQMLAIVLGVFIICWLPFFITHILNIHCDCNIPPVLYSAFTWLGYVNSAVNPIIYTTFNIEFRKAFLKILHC
Freshly passaged cells are plated in 1536 well black, clear bottom plates at a density of 4000 cells/well in 3 ul of complete media containing 1x tetracycline inducer. After an overnight incubation at […] in 5% CO2, cells are loaded with 2 ul of the no wash Calcium Assay Kit (ABD Bioquest) and incubated at room temperature for 30 to 90 minutes. Agonist read: A 10 cycle (1 second/cycle) baseline measurement is taken and then the FDSS online 1536 pintool delivers 23 nl of compound library (as well as dopamine controls) to the plate. The plate is measured for kinetically at 1 cycle/sec for 180 seconds and is considered to be the agonist portion of the assay (eg, compounds which activate a positive calcium response during this portion are flagged as potential agonists). Following the 180 second read, 1 ul of either an EC20 (positive modulation assay) or EC80 (negative modulation assay) is delivered by an onboard pipette head. Measurements are taken kinetically for an additional 180 seconds.
On the technique in general: Calcium flux is commonly read through the fluorescence of an indicator in the cells.
For the compound `Fc1ccc(N2CCN(Cc3ccc4c(c3)OCO4)CC2)cc1`, the activation was 6.76% (inactive).

For the compound `COc1ccc(CN2CCN(c3ccccc3F)CC2)c(OC)c1`, the activation is 71.7% (active).

As for `O=C(CCC(=O)N1C[C@H]2C[C@@H](C1)c1cccc(=O)n1C2)NCc1ccccc1C(F)(F)F`, the activation is 0.976% (inactive).

`CCOC(=O)C1(Cc2ccc(Cl)cc2)CCN(C(C)CCn2cccn2)CC1` (stereo not given): the activation is 72.7% (active).

Take `COC(=O)C1=C(c2cccc(OCc3ccccc3)c2)C[C@@H]2CC[C@H]1N2C(=O)NNCc1ccccc1`: the activation was -0.13% (inactive).

Consider `Oc1cc2c(cc1CN1CCN(c3ccccc3)CC1)OCO2`, for which the activation is 83.3% (active).

With `Cc1cccc(Cn2cccc(C(=O)Nc3ccc4c(c3)OCCO4)c2=O)c1`, the activation is 0.0946% (inactive).

`CC(C)c1ccc(O)c(CN2CCN(c3ccccc3)CC2)c1`: the activation is -1.71% (inactive).

For `COC(=O)C1=C(c2ccc(F)cc2OCc2ccccc2)C[C@@H]2CC[C@H]1N2C(=O)NCc1ccc(OC)c(OC)c1`, the activation was -0.652% (inactive).

On to `CCOC(=O)C1(CCc2ccccc2)CCN(Cc2ccco2)CC1`, for which the activation is 0.433% (inactive).

Regarding `COc1ccccc1CN1CCN(C(=O)Cc2ccccc2)CC1`, the activation is 0.485% (inactive).

With `COC(=O)C1=C(c2ccc3ccccc3c2)C[C@@H]2CC[C@H]1N2C(=O)NCCO`, the activation was -0.422% (inactive).

Regarding `Fc1cccc(F)c1CN1CCN(Cc2c(F)cccc2F)CC1`, the activation is 1.26% (inactive).

Take `Cc1nnc(NC(=O)c2cccn(Cc3cccc(F)c3)c2=O)s1`: the activation is 0.455% (inactive).

Turning to `CCc1ccc(OCC(=O)N2CCN(CC(=O)Nc3ccccc3Cl)CC2)cc1`, the activation is 1.2% (inactive).

The values are drawn from PubChem BioAssay AID485358 (National Center for Advancing Translational Sciences (NCATS), 2010).
